# Experimental data from the supplement of paper PMC9135407.
# “And” between values parts separate entries of the source, which are not always exact repeats. Equal entries are not always repeated. Structures can show the parent of a compound that is named as a salt. Screen size: about 5,800 compounds; about 620 (11%) showed activity.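 Rule for the calls: active = score above a cut-off or among the top three wells of a plate; in these data no inactive exceeds 0.85.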 For the sample, actives were picked, then their nearest neighbours and some compounds at random.
# Tested on: primary human hepatic stellate cells (donor 1)
# Assay: scaled lipid accumulation score (0 = DMSO-like, 1 = nortriptyline-like); higher = stronger HSC inactivation (lipid re-accumulation), active = hit call of the paper
# Details: 48 h
# [1] = library stock concentration: 1 mM
# [2] = library stock concentration: 80 uM
# [3] = library stock concentration: 400 uM
# [4] = library stock concentration: 2 mM
# [5] = library stock concentration: 3.33 mM
# [6] = library stock concentration: 10 mM
structure (smiles),measurement,setting,value
[O-]/[N+](=N\O[C@@H]1O[C@H](CO)[C@H](O)[C@H](O)[C@H]1O)N1CCCC1 [.beta.-Gal-NONOate],scaled lipid accumulation score,[1],≤ 0 (inactive)
CCCCC/C=C\C/C=C\CCCCCCCC(=O)O [Linoleic acid],scaled lipid accumulation score,[1],≤ -0.021 (inactive)
CCCCC/C=C\C/C=C\CCCCCCCC(=O)O [Linoleic Acid (peroxide free)],scaled lipid accumulation score,[1],0.024 (inactive)
CCCCC[C@H](O)/C=C/[C@H]1C(=O)C[C@H](O)[C@@H]1C/C=C\CCCC(=O)O [Prostaglandin  D2],scaled lipid accumulation score,[1],≤ -0.021 (inactive)
CCCCC[C@H](O)/C=C/[C@H]1C(=O)C[C@H](O)[C@@H]1C/C=C\CCCC(=O)O [Prostaglandin D2],scaled lipid accumulation score,[1],≤ 0 (inactive)
COc1cc2nccc(Oc3ccc(NC(=O)C4(C(=O)Nc5ccc(F)cc5)CC4)cc3)c2cc1OC,scaled lipid accumulation score,[2],0.011 (inactive)
same,scaled lipid accumulation score,[3],≤ -0.016 (inactive)
same,scaled lipid accumulation score,[4],0.189 (inactive)
same,scaled lipid accumulation score,[5],0.757 (inactive)
same,scaled lipid accumulation score,[6],0.459 (inactive) and 0.491 (inactive)
COc1cc2c(Oc3ccc(NC(=O)C4(C(=O)Nc5ccc(F)cc5)CC4)cc3F)ccnc2cc1OCCCN1CCOCC1 [listing 1 of 2 here],scaled lipid accumulation score,[5],1.09 (active)
COc1cc2c(Oc3ccc(NC(=O)C4(C(=O)Nc5ccc(F)cc5)CC4)cc3F)ccnc2cc1OCCCN1CCOCC1 [listing 2 of 2 here],scaled lipid accumulation score,[2],0.524 (inactive)
same,scaled lipid accumulation score,[3],0.545 (inactive)
same,scaled lipid accumulation score,[4],0.834 (inactive)
same,scaled lipid accumulation score,[6],0.842 (inactive) and 0.706 (inactive)
COc1cc2nccc(Oc3ccc(NC(=O)C4(C(=O)Nc5ccc(F)cc5)CC4)cc3)c2cc1OC [Cabozantinib malate (XL184)],scaled lipid accumulation score,[5],0.354 (inactive)
same,scaled lipid accumulation score,[6],0.677 (inactive)
O=C(NCCCNc1nc(Nc2cccc(NC(=O)N3CCCC3)c2)ncc1I)c1cccs1 [listing 1 of 4 here],scaled lipid accumulation score,[6],1.07 (active)
NCCC(=O)NCCc1c[nH]cn1 [Carcinine],scaled lipid accumulation score,,0.074 (inactive)
O=C(NCCCNc1nc(Nc2cccc(NC(=O)N3CCCC3)c2)ncc1I)c1cccs1 [listing 2 of 4 here],scaled lipid accumulation score,[2],≤ -0.016 (inactive)
same,scaled lipid accumulation score,[3],≤ -0.016 (inactive) and ≤ -0.005 (inactive)
same,scaled lipid accumulation score,[4],≤ -0.016 (inactive) and 0.235 (inactive)
same,scaled lipid accumulation score,[5],0.048 (inactive)
O=C(NCCCNc1nc(Nc2cccc(NC(=O)N3CCCC3)c2)ncc1I)c1cccs1 [listing 3 of 4 here],scaled lipid accumulation score,[6],0.937 (active)
O=C(Nc1cccc(Nc2ncc(Br)c(NCCc3c[nH]cn3)n2)c1)N1CCCC1,scaled lipid accumulation score,[6],0.978 (active)
O=C(NCCCNc1nc(Nc2cccc(NC(=O)N3CCCC3)c2)ncc1I)c1cccs1 [listing 4 of 4 here],scaled lipid accumulation score,[6],1.2 (active)
O=C(Nc1cccc(Nc2ncc(Br)c(NCCc3cnc[nH]3)n2)c1)N1CCCC1,scaled lipid accumulation score,[2],≤ 0 (inactive)
same,scaled lipid accumulation score,[3],≤ 0 (inactive) and ≤ -0.005 (inactive)
same,scaled lipid accumulation score,[4],≤ 0 (inactive) and ≤ -0.005 (inactive)
same,scaled lipid accumulation score,[5],≤ 0 (inactive)
same,scaled lipid accumulation score,[6],0.029 (inactive) and 0.7 (inactive)
CC(=O)Oc1ccc2c(c1)CCC1C2CC[C@]2(C)C(=O)CCC12 (stereo partly drawn) [Estrone acetate],scaled lipid accumulation score,[6],≤ 0 (inactive)
CCCCn1c(=O)c2c(ncn2CC(C)=O)n(CCCC)c1=O [Denbufylline],scaled lipid accumulation score,library stock concentration: 6.2 mM,≤ -0.006 (inactive)
CCCCc1nc2ccn(Cc3cccs3)c(=O)c2n1Cc1ccc(-c2ccccc2-c2nn[nH]n2)cc1,scaled lipid accumulation score,[6],≤ -0.006 (inactive)
Cc1cc(C(=O)O)sc1C(N)C(=O)O (stereo not drawn),scaled lipid accumulation score,[6],0.007 (inactive)
CCCn1c(=O)[nH]c(=O)c2[nH]cnc21 [3-n-Propylxanthine],scaled lipid accumulation score,[6],≤ 0 (inactive)
CCOC(=O)c1[nH]c2cc(Cl)ccc2c1C(C(=O)NC(C)(C)C)N(C=O)Cc1ccc(Cl)cc1 (stereo not drawn),scaled lipid accumulation score,[5],≤ -0.009 (inactive)
same,scaled lipid accumulation score,[6],0.547 (inactive)
Nc1nc(SCc2ccc([N+](=O)[O-])cc2)c2ncn([C@@H]3O[C@H](CO)[C@H](O)C3O)c2n1 (stereo partly drawn) [S-(4-Nitrobenzyl)-6-thioguanosine],scaled lipid accumulation score,[6],0.41 (inactive)
O=C(O)CCC/C=C\C[C@H]1[C@@H](O)CC(=O)[C@@H]1/C=C/[C@@H](O)CCc1ccccc1 [17-phenyl trinor Prostaglandin D2],scaled lipid accumulation score,[1],≤ 0 (inactive)
CNc1nc(-c2ccc3c(N)n[nH]c3c2)cc(N2C[C@@H](C(=O)NC3CCCCC3)CC[C@H]2C)n1,scaled lipid accumulation score,[2],≤ -0.016 (inactive)
same,scaled lipid accumulation score,[3],≤ -0.016 (inactive)
same,scaled lipid accumulation score,[4],≤ -0.016 (inactive)
same,scaled lipid accumulation score,[5],≤ 0 (inactive)
same,scaled lipid accumulation score,[6],0.741 (inactive) and 0.773 (inactive)
CN(NC(=O)CC(=O)NN(C)C(=S)c1ccccc1)C(=S)c1ccccc1 [Elesclomol (STA-4783)],scaled lipid accumulation score,[5],≤ 0 (inactive)
same,scaled lipid accumulation score,[6],≤ 0 (inactive)
O=c1cc(-c2ccccc2F)[nH]c2cc3c(cc12)OCO3 [CHM-1 hydrate],scaled lipid accumulation score,[6],0.875 (active)
Cn1c(-c2ccc3c(c2)OCO3)cc(=O)c2ccccc21 [Graveoline],scaled lipid accumulation score,,≤ 0 (inactive)
O=C(NC(NC(=S)Nc1ccc(F)c([N+](=O)[O-])c1)C(Cl)(Cl)Cl)C(c1ccccc1)c1ccccc1 (stereo not drawn),scaled lipid accumulation score,[2],≤ 0 (inactive)
same,scaled lipid accumulation score,[3],0.081 (inactive)
same,scaled lipid accumulation score,[4],0.01 (inactive)
same,scaled lipid accumulation score,[5],≤ -0.009 (inactive)
same,scaled lipid accumulation score,[6],0.019 (inactive) and 0.171 (inactive) and 0.352 (inactive)
O=C(NC1CCNCC1)c1n[nH]cc1NC(=O)c1c(Cl)cccc1Cl,scaled lipid accumulation score,[2],0.367 (inactive)
same,scaled lipid accumulation score,[3],0.117 (inactive) and 0.282 (inactive)
same,scaled lipid accumulation score,[4],0.26 (inactive) and 0.49 (inactive)
same,scaled lipid accumulation score,[5],0.109 (inactive)
same,scaled lipid accumulation score,[6],0.212 (inactive) and 0.239 (inactive) and 0.462 (inactive)
C[C@H](CCCO)[C@H]1CC[C@H]2[C@@H]3[C@H](O)C[C@H]4C[C@H](O)CC[C@]4(C)[C@H]3C[C@H](O)[C@]12C [Petromyzonol],scaled lipid accumulation score,[1],0.043 (inactive)
Cn1cc(-c2ccc(F)c(C(F)(F)F)c2)nc1C1CCN(c2ncnc3[nH]ncc23)CC1,scaled lipid accumulation score,[2],0.021 (inactive)
same,scaled lipid accumulation score,[3],0.015 (inactive)
same,scaled lipid accumulation score,[4],0.054 (inactive)
same,scaled lipid accumulation score,[6],0.371 (inactive)
CCc1ccc2c(O)c3c(cc2c1C(=O)OC)C(=O)c1c(O)ccc(O)c1C3=O [Bisanhydrorutilantinone],scaled lipid accumulation score,[6],0.11 (inactive)
CCCCC[C@@H](O)/C=C/[C@@H]1[C@@H](C/C=C\CCCC(=O)O)[C@@H](O)C[C@H]1O [15(R)-Prostaglandin F2.alpha.],scaled lipid accumulation score,[1],≤ 0 (inactive)
C=C1CC2(O)OC3(CC2C(C)C)C(C)CCC13 (stereo not drawn) [Curcumol],scaled lipid accumulation score,[5],≤ 0 (inactive)
same,scaled lipid accumulation score,[6],≤ 0 (inactive)
CCn1c2ccccc2c2cc(CNC)ccc21.Cl,scaled lipid accumulation score,[6],0.872 (active)
CCn1c2ccccc2c2cc(Nc3ccnc(NCCCN4CCOCC4)n3)ccc21,scaled lipid accumulation score,[5],0.673 (inactive)
same,scaled lipid accumulation score,[6],0.087 (inactive)
CCn1c(=O)[nH]c2ccccc21,scaled lipid accumulation score,[6],≤ -0.006 (inactive)
CCCCCCCC/C=C\CCCCCCCC(=O)NCCS(=O)(=O)O [N-Oleoyl Taurine],scaled lipid accumulation score,[1],0.011 (inactive)
C[C@@H](Oc1cc(-c2cnn(C3CCNCC3)c2)cnc1N)c1c(Cl)ccc(F)c1Cl [listing 1 of 2 here],scaled lipid accumulation score,[2],≤ 0 (inactive)
same,scaled lipid accumulation score,[3],0.145 (inactive)
same,scaled lipid accumulation score,[4],0.477 (inactive)
same,scaled lipid accumulation score,[6],0.242 (inactive)
C[C@@H](Oc1cc(-c2cnn(C3CCNCC3)c2)cnc1N)c1c(Cl)ccc(F)c1Cl [listing 2 of 2 here],scaled lipid accumulation score,[5],0.909 (active)
same,scaled lipid accumulation score,[6],0.863 (active)
CC(Oc1cc(-c2cnn(C3CCNCC3)c2)cnc1N)c1c(Cl)ccc(F)c1Cl [(S)-crizotinib],scaled lipid accumulation score,[5],0.504 (inactive)
same,scaled lipid accumulation score,[6],0.396 (inactive)
CCCCCCCCCCCCCCCCOC[C@H](COP(=O)([O-])OCC[N+]1(C)CCCC1)OC(C)=O [Pyrrolidino PAF C-16],scaled lipid accumulation score,[1],≤ 0 (inactive)
C[N+]1(C)CCCC1C(=O)O (stereo not drawn) [Stachydrine hydrochloride],scaled lipid accumulation score,,0.046 (inactive)
O=C(/C=C\n1cnc(-c2cc(C(F)(F)F)cc(C(F)(F)F)c2)n1)N1CC(F)(F)C1,scaled lipid accumulation score,[5],≤ -0.009 (inactive)
same,scaled lipid accumulation score,[6],0.294 (inactive)
CCCCC[C@](C)(O)/C=C/[C@@H]1[C@@H](C/C=C\CCCC(=O)OC)[C@@H](O)C[C@H]1O [15(S)-15-methyl Prostaglandin F2.alpha. methyl ester],scaled lipid accumulation score,[1],≤ 0 (inactive)
CC(N)(Cc1ccc(O)cc1)C(=O)O (racemic) [DL-alpha-Methyl-p-tyrosine],scaled lipid accumulation score,[6],0.213 (inactive)
CC(Cc1ccccc1)(NC(=O)CN)c1ccccc1 (racemic),scaled lipid accumulation score,[6],0.922 (active)
CC(Cc1ccccc1)(NC(=O)CN)c1ccccc1 (stereo not drawn) [Remacemide hydrochloride],scaled lipid accumulation score,[6],0.479 (inactive)
COc1ccc(-c2cc(=O)c3c(O)c(OC)c(OC)cc3o2)cc1O [Eupatorin],scaled lipid accumulation score,[6],0.725 (inactive)
CC(C)Cn1c(=O)n(C)c(=O)c2nc[nH]c21 [Isobutylmethylxanthine],scaled lipid accumulation score,library stock concentration: 9 mM,≤ 0 (inactive)
O=C[C@H](O)[C@@H](O)[C@H](O)CO [Xylose],scaled lipid accumulation score,[5],≤ 0 (inactive)
same,scaled lipid accumulation score,[6],0.028 (inactive)
CN1CCN(C2=Nc3ccccc3Oc3ccc(Cl)cc32)CC1 [Loxapine Succinate],scaled lipid accumulation score,[5],≤ 0 (inactive)
same,scaled lipid accumulation score,[6],0.493 (inactive)
CN1CCN(C2=Cc3ccccc3Oc3ccc(Cl)cc32)CC1.O=C(O)/C=C/C(=O)O,scaled lipid accumulation score,[6],1.01 (active)
CN1CCN(C2=Nc3ccccc3Oc3ccc(Cl)cc32)CC1 [Loxapine succinate],scaled lipid accumulation score,,0.3 (inactive)
same,scaled lipid accumulation score,library stock concentration: 4.5 mM,0.253 (inactive)
same,scaled lipid accumulation score,[6],0.708 (inactive) and 0.486 (inactive)
CN1CCN(C2=Nc3ccccc3Oc3ccc(Cl)cc32)CC1,scaled lipid accumulation score,[6],0.608 (inactive)
CN1CC2c3ccccc3Oc3ccc(Cl)cc3C2C1 (stereo not drawn) [Asenapine],scaled lipid accumulation score,[5],0.156 (inactive)
same,scaled lipid accumulation score,[6],0.752 (inactive)
CN1CC2c3ccccc3Oc3ccc(Cl)cc3C2C1 (stereo not drawn) [Asenapine maleate],scaled lipid accumulation score,[6],0.772 (inactive)
